Hit rate of the full screen: of about 1,500 compounds, about 890 (59%) were called active. The set was probably picked from earlier hits. These entries were drawn from the full list. Measured potencies and affinities stand elsewhere. Unmarked numbers belong to inactive results.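 How the source made its calls: active means inhibition of the choline-evoked signal at any tested dose together with a fitted dose-response curve; inactive means no inhibition at any dose or no curve.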
Each molecule was assayed against High affinity choline transporter 1 (Homo sapiens) (UniProt Q9GZV3) (assay: CHT inhibitors, dose response, cell-based, 5-point CRC, membrane potential dye (AID 504840;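 further: 0% = buffer-only response and 100% = EC90 choline response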)). Conditions: HEK293-CHT, choline-induced depolarization, CHT with LV-to-AA double alanine mutation; series mostly up to 37 µM; inhibition: at the top concentration.
Sequence of High affinity choline transporter 1 (Homo sapiens) (Q9GZV3 whole entry, looked up): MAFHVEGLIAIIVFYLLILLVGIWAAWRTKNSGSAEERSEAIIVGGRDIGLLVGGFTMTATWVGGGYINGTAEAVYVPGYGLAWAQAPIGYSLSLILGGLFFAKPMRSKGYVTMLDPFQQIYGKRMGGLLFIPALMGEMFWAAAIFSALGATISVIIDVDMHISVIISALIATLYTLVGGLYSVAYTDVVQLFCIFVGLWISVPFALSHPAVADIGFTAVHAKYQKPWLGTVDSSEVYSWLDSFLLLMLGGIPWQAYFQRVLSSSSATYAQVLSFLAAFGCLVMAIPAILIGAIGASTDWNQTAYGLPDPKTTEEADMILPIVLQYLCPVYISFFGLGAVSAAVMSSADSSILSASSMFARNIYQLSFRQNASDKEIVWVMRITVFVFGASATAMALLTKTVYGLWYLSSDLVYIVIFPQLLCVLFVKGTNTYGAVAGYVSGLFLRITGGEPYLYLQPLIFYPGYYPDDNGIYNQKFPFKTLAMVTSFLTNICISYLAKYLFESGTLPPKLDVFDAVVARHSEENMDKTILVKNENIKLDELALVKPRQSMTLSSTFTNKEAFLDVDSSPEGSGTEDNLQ

| SMILES | inhibition [%] |
| --- | --- |
| CC(C)(C)NS(=O)(=O)c1ccc(N2C(=O)c3ccccc3C2=O)cc1 | 29.7 |
| Cc1noc(C)c1C(=O)Nc1sc(C)c(-c2ccccc2)c1C#N | 36.6 |
| O=C(OCc1nc2ccsc2c(=O)[nH]1)c1cc(Br)c(Br)s1 | 33.4 |
| O=c1c(-c2ccccc2)c[nH]n1-c1cccc([N+](=O)[O-])c1 | 51.3 |
| Cc1[nH]n(-c2ccccc2)c(=O)c1C(c1cccc([N+](=O)[O-])c1O)c1c(C)[nH]n(-c2ccccc2)c1=O | 62.9 |
| Cc1cccnc1NC(=O)c1cccc(S(=O)(=O)N2CCN(c3ccc(F)cc3)CC2)c1 | 28.9 |
| O=C(C1CCN(S(=O)(=O)c2ccc(Br)s2)CC1)N1CCN(c2ccccc2)CC1 | 7.31 |
| COc1cc(-c2nnc(SC/C=C/c3ccccc3)n2N)cc(OC)c1OC | 32.7 |
| CCOC(=O)c1sc(=S)n(CC)c1NC(=O)C1CC1 | 23.2 |
| O=c1cc(CNc2ccc(Br)cc2)nc2sccn12 | 33.4 |
| CCCN1Cc2cccc(C(=O)NCc3ccccc3OC)c2C1=O | 30.2 |
| Cc1cc(O)ccc1C1(c2ccc(O)cc2C)OC(=O)c2ccccc21 | 28.5 |
| CCCCCCCCC[n+]1cccc2c3ccccc3ccc21 | 42.3 |
| Cc1c(C)n(CCc2ccccc2)c2ncnc(NN)c12 | 28.7 |
| Cn1ncc2c(N3CCC(Cc4ccccc4)CC3)ncnc21 | 33.5 |
| O=C(NC1CC1)C1=C[C@H](c2ccc(Br)cc2)C[C@H](OCc2ccc(CO)cc2)O1 | 52.6 |
| Cn1nc(C(F)(F)F)c(-c2ccccc2)c1NC(=O)c1ccco1 | 58.8 |
| O=C(Nc1ccc(Cl)cn1)C1CCCN(c2ncnc3c2nc2n3CCCCC2)C1 (stereo not drawn) | 53.9 |
| O=C(Nc1ccccc1Cl)C1CCCN(c2ncnc3c2nc2n3CCCCC2)C1 (stereo not drawn) | 79.8 |
| O=C(N/N=C/c1cccc(Oc2ccccc2)c1)c1cccc(O)c1 | 25.8 |
| O=c1cc(CN2CCN(c3ccccc3O)CC2)nc2sccn12 | 51.6 |
| O=c1cc(CSc2nc3cc(Cl)ccc3o2)nc2sccn12 | 48.6 |
| O=C(Cn1nc(C(F)(F)F)c2c1CCCC2)NC1CCCC1 | 15.2 |
| O=C(Cn1nc(C(F)(F)F)cc1C1CC1)NCc1ccccc1F | 3.99 |
| Clc1cccc(CNCCNCc2cccc(Cl)c2)c1 | 27.9 |
| O=C(CSc1nnc(Cc2ccsc2)o1)c1ccccc1 | 45.5 |

| SMILES | inhibition [%] |
| --- | --- |
| CC(C)(C)OC(=O)NCCc1nnc(SCc2ccc(Cl)cc2)o1 | 24.7 |
| CCOC(=O)c1[nH]c(C=O)c(C(=O)OCC)c1C | 38 |
| C=CCn1c(CSc2nc3ccccc3s2)nnc1SCC(=O)NCc1ccccc1 | 42.6 |
| O=C(CSc1nccn1-c1ccc(F)cc1)NCc1ccc(F)cc1 | 30.9 |
| COc1ccc(-c2cc(C(=O)NCCCN3CCOCC3)c3cc(C(C)C)ccc3n2)cc1 | 29.7 |
| Cc1nc2cc(C(=O)N3c4ccccc4CC3C)ccc2s1 (stereo not drawn) | 45.4 |
| CCN1CCN(C(=O)CCc2nc3ccccc3n2-c2ccccc2)CC1 | 64 |
| CC(=O)c1cccc(OCC(=O)c2cc(C)n(-c3cc(C)on3)c2C)c1 | 24 |
| N#C/C(=C\c1ccc(O)c(Br)c1)C(=O)NCc1ccccc1 | 24.4 |
| COc1ccccc1NS(=O)(=O)c1ccc(O)c(C(=O)OCC(=O)c2ccc(Cl)cc2Cl)c1 | 5.73 |
| Cc1c(Cl)cccc1NCC(=O)NN=C1CCCC1 | 48.2 |
| Cc1nc(SC2CC(=O)N(c3cc(Cl)cc(Cl)c3)C2=O)nc2c1CCCC2 (stereo not drawn) | 18.9 |
| COc1ccc(OC)c(Cc2nnc(CCC(=O)N3CCN(C4CCCC4)CC3)o2)c1 | 50.6 |
| CC(C)(C)c1cc(C(=O)N/N=C/c2ccc(F)cc2)n(-c2ccccc2)n1 | 37.8 |
| Cc1cc(/C=N/NC(=O)C(=O)NCc2ccccn2)c(C)n1-c1ccccc1 | 59.3 |
| Cc1ccc(S(=O)(=O)N/N=C/c2cc(Br)ccc2O)cc1 | 53.1 |
| CCOC(=O)c1cc2c(s1)-c1c(C)cccc1OC2 | -5.26 |
| Cc1ccccc1NC(=S)NNC(=O)c1ccncc1 | 1.63 |
| COc1ccc(C(=O)NC(=S)NNC(=O)c2ccc(C)cc2)cc1 | 27.9 |
| Cc1ccc(C)c(NC(=O)c2cccc(Oc3ccc([N+](=O)[O-])cc3Cl)c2)c1 | 29.1 |
| O=C(Nc1ccc(F)cc1)N1CCN(CCc2ccccc2)CC1 | 32.2 |
| Cc1ccc(C#CC[N+]2(C)CCCCC2)cc1 | 62.4 |
| C#CC[N+]1(CC#Cc2ccc(C)cc2)CCCCC1 | 63.6 |
| Cc1cn([C@H](C(=O)NCCCCCCCCCCC(=O)N2CCN(C(=O)OC(C)(C)C)CC2)[C@@H](C)O)nn1 | 38 |
| O=C(CNC(=O)c1ccc(Cl)cc1Cl)OCC(=O)c1ccc2c(c1)OCCO2 | 56.5 |
| CN(/N=C/c1cc(Cl)cc(Cl)c1O)C(=S)NC(C)(C)C | 19.2 |

| SMILES | inhibition [%] |
| --- | --- |
| COc1cc(CCCN2C(=O)C(=O)NC[C@H]2Cc2cccc3ccccc23)cc(OC)c1OC | 61.8 |
| CC(NC(=O)Cc1ccc(S(=O)(=O)N2CCOCC2)s1)c1ccc(Cl)c(Cl)c1 (stereo not drawn) | 36.9 |
| Cc1ccc(F)cc1NC(=O)c1ccc(NS(=O)(=O)c2ccc(Br)s2)cc1 | 64.1 |
| O=S(=O)(Nc1nc2ccccc2s1)c1ccc(Cl)s1 | 27.1 |
| CCOC(=O)c1ccc(NC(=O)c2ccc(C)c(S(=O)(=O)N3CCOCC3)c2)cc1 | 22.8 |
| O=C(Nc1ccccc1)c1nnn(Cc2ccccc2)c1NC(=O)C(F)(F)F | 45.3 |
| Cc1ccc(-c2csc3nc(SCC(=O)Nc4ccc(Cl)c(C(=O)O)c4)[nH]c(=O)c23)cc1 | 41.6 |
| O=C(O)CSc1cc(C(=O)c2ccccc2O)cn2c(=O)c3c(-c4ccccc4)csc3nc12 | 76.9 |
| O=S(=O)(Nc1nc2ccccc2nc1NCC1CCCO1)c1cc(Cl)ccc1Cl (stereo not drawn) | 28.4 |
| CCCc1cc(NCCN(C)C)n2c(nc3ccccc32)c1C#N | 47.7 |
| NC(=O)c1c(NC(=O)CN2C(=O)NC(Cc3ccccc3)C2=O)sc2c1CCC2 (stereo not drawn) | 51.4 |
| O=C(Nc1sc2c(c1C(=O)O)CCCC2)c1ccc(Cl)cc1 | 26.7 |
| O=C(NC1CCCC1)C(c1cccnc1)N(CCc1ccccc1)C(=O)c1ccco1 (stereo not drawn) | -5.07 |
| CC1CCC(NC(=O)c2ccc(NC3=NC4CS(=O)(=O)CC4S3)cc2)CC1 (stereo not drawn) | 54.4 |
| CC1CCC(NC(=O)Cn2c3c(c(-c4ccccc4Cl)cc2=O)CCC3)CC1 (stereo not drawn) | 44.9 |
| NC(N)=Nc1nc(CCN2C(=O)c3ccccc3C2=O)cs1 | 59.8 |
| CCN(CC)S(=O)(=O)c1cc(C(=O)N2CCc3ccccc32)ccc1Cl | 14.8 |
| CC(C)n1c(O)c(N=NC(=O)CNC(=O)Cc2ccc(Cl)cc2)c2ccccc21 | 50.6 |
| CCCCn1nc2cc(C(=O)NC3CCc4ccccc43)ccc2c1OCC (stereo not drawn) | 48 |
| Cc1ccc(NC(=O)CN(C)C(=O)COC(=O)CNS(=O)(=O)c2ccc(Br)cc2Cl)cc1 | 62.6 |
| CC(Oc1ccc(Cl)cc1Cl)C(=O)Nc1ccc(S(=O)(=O)Nc2cnc3ccccc3n2)cc1 (stereo not drawn) | 71.6 |
| O=C(Nc1ccc(S(=O)(=O)Nc2nccs2)cc1)c1c(F)c(F)c(F)c(F)c1F | 41.6 |
| O=C1C[C@H]2[C@H](CO)[C@@H](OC(=O)c3ccc(-c4ccccc4)cc3)C[C@H]2O1 | 47.8 |
| O=C(Nc1ccc(S(=O)(=O)Nc2cnc3ccccc3n2)cc1)c1ccc(Cl)c([N+](=O)[O-])c1 | 39.5 |
| CCC(Oc1ccccc1C)C(=O)Nc1ccc(S(=O)(=O)Nc2cc(C)on2)cc1 (stereo not drawn) | 47.4 |
| CC1(C)C(C=C(Cl)Cl)C1C(=O)Nc1ccc(S(=O)(=O)Nc2ncccn2)cc1 (stereo not drawn) | 48.7 |

| SMILES | inhibition [%] |
| --- | --- |
| COC(=O)C1=C(N)Oc2cc(C)n(CCc3ccccc3)c(=O)c2C1c1cccnc1 (stereo not drawn) | 27.2 |
| CC(OC(=O)c1cc2sccc2n1C)C(=O)NC(C)(C)C (stereo not drawn) | 49.4 |
| COc1ccc(N2CCN(CC(=O)Nc3c(C)cc(C)cc3C)CC2)cc1 | 28.8 |
| CN(C)c1ccc(Nc2c3c4c(cccc4n(C)c2=O)C(=O)c2ccccc2-3)cc1 | 38.4 |
| CCCCOC(=O)c1ccc(NC(=O)c2cc(Cl)c(Cl)cc2C(=O)O)cc1 | 43.3 |
| CC(=O)c1cc2c(cc1NC(=O)CCNC(=O)c1ccccc1Cl)OCO2 | 49.1 |
| CCCCNS(=O)(=O)c1ccc(NC(=O)Cc2ccccc2[N+](=O)[O-])cc1 | 56.2 |
| O=C(CC(=O)c1c(F)cccc1Cl)c1ccccc1O | 51 |
| Cc1ccc2[nH]c3c(c2c1)CN(C(=O)CN1CCN(Cc2ccc4c(c2)OCO4)CC1)CC3 | 53.2 |
| CCOc1[nH]c(/N=C/c2ccco2)c(C#N)c1C#N | 30.8 |
| CC(C)(C)C(=O)N1CCN(c2ccc(NC(=O)c3ccc4c(c3)OCCO4)cc2)CC1 | 40.2 |
| COc1ccc(C(=O)NC(=S)NNC(=O)CCc2ccccc2)cc1 | 23.3 |
| Cc1ccc(CNC(=O)N[C@@H](Cc2ccccc2)C(=O)O)cc1 | 10.7 |
| COC(=O)CCCCCN1C(=O)NC(C2CC2)C(C(=O)OCc2ccccc2)=C1C (stereo not drawn) | 22.5 |
| CC1=C(C(=O)OC(C)C)C(c2ccc(Br)s2)NC(=O)N1C (stereo not drawn) | 45.8 |
| CCOC(=O)c1cnc2c(Cl)cc(Cl)cc2c1NCCOCCO | 66.2 |
| O=C(CS(=O)(=O)Nc1ccc(F)cc1Cl)Nc1ccc(F)cc1Cl | 26.4 |
| CC(C(=O)NC1CCS(=O)(=O)C1)N1C(=O)/C(=C/c2ccc(Cl)cc2)SC1=S (stereo not drawn) | 45 |
| Cc1ccc(S(=O)(=O)NCCC(=O)NC(C)CCc2ccccc2)cc1 (stereo not drawn) | 46.8 |
| Cc1n[nH]c(=O)c2c(NC(=O)CSc3nc4ccccc4c(=O)n3C(C)C)oc(C)c12 | 66.6 |
| CC(C)n1c(=S)[nH]c2cc(Cl)ccc21 | 54.5 |
| CCn1cc(C(=O)N(CCC(C)C)c2c(N)n(Cc3ccccc3)c(=O)[nH]c2=O)c(=O)c2ccc(C)nc21 | 41.2 |
| Fc1ccc(-c2nc3c(-c4ccc(F)cc4)cnn3cc2CCN2CCOCC2)cc1 | 44.1 |
| CN1CCN(c2ccc(NC(=O)c3ccc(Cl)cc3Cl)cc2)CC1 | 46 |
| CSC1=C(C#N)C(c2ccncc2)C(C(=O)Nc2ccccc2)=C(C)N1 (stereo not drawn) | 42.5 |

— PubChem BioAssay AID504840 (Johns Hopkins Ion Channel Center, 2011)
